# Where “and” joins values, the source holds several entries; their conditions need not be identical. Equal values may be shown once. Where a name gives a salt, the structure may show the parent alone. The campaign covered roughly 5,800 compounds. About 620 (11%) showed activity. Shown is part of a subset that was picked to be rich in actives. Unmarked numbers belong to inactive results.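 Rule for the calls: active = score above a cut-off or among the top three wells of a plate; in these data no inactive exceeds 0.85.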
# Test system: primary human hepatic stellate cells (donor 1)
# Assay: scaled lipid accumulation score (0 = DMSO-like, 1 = nortriptyline-like); higher = stronger HSC inactivation (lipid re-accumulation), active = hit call of the paper
# Details: 48 h
# [1] = library stock concentration: 3.33 mM
# [2] = library stock concentration: 10 mM
# [3] = library stock concentration: 1 mM
structure (smiles),measurement,setting,value
CCCCC[C@H](O)/C=C/C=C\C/C=C\C/C=C\CCCC(=O)O,scaled lipid accumulation score,library stock concentration: 100 uM,≤ -0.02
COc1nc(C)cnc1NS(=O)(=O)c1cccnc1-c1ccc(-c2nnco2)cc1 [Zibotentan (ZD4054)],scaled lipid accumulation score,[1],≤ 0
same,scaled lipid accumulation score,[2],≤ 0
OCC(O)C(O)CO (stereo unspecified) [Erythritol],scaled lipid accumulation score,[1],≤ 0
same,scaled lipid accumulation score,[2],≤ -0.001
CNCCCN1c2ccccc2CCc2ccccc21 [Desipramine hydrochloride],scaled lipid accumulation score,library stock concentration: 6.6 mM,0.471
same,scaled lipid accumulation score,[2],0.667
CNCCCN1c2ccccc2CCc2ccccc21.Cl,scaled lipid accumulation score,[2],0.969 (active)
CNCCCN1c2ccccc2CCc2ccccc21.Cl [Desipramine hydrochloride] [listing 1 of 2 here],scaled lipid accumulation score,,0.887 (active)
CNCCCN1c2ccccc2CCc2ccccc21.Cl [Desipramine hydrochloride] [listing 2 of 2 here],scaled lipid accumulation score,[2],1.15 (active)
CCCCC1CCC(c2nc(-c3ccncc3)no2)CC1 (stereo unspecified),scaled lipid accumulation score,[3],0.03
same,scaled lipid accumulation score,[2],≤ -0.001
CC(C)N(C[C@H]1O[C@@H](n2cnc3c(N)ncnc32)[C@H](O)[C@@H]1O)[C@H]1C[C@@H](CCc2nc3cc(C(C)(C)C)ccc3[nH]2)C1,scaled lipid accumulation score,[1],≤ 0
same,scaled lipid accumulation score,[2],0.467
CC(C)OC(=O)OCOP(=O)(CO[C@H](C)Cn1cnc2c(N)ncnc21)OCOC(=O)OC(C)C [Tenofovir Disoproxil Fumarate],scaled lipid accumulation score,[1],≤ 0
same,scaled lipid accumulation score,[2],≤ 0
CCc1c(Cl)c(O)c(Cl)c(O)c1C(=O)O[C@H]1[C@H](O)[C@H](OC)[C@H](OC/C2=C\C=C\C[C@H](O)/C(C)=C/[C@H](CC)[C@@H](O[C@@H]3OC(C)(C)[C@@H](OC(=O)C(C)C)[C@H](O)[C@@H]3O)/C(C)=C/C(C)=C/C[C@@H]([C@@H](C)O)OC2=O)O[C@@H]1C [Fidaxomicin],scaled lipid accumulation score,[1],≤ 0
same,scaled lipid accumulation score,[2],0.125
COc1ccc(CCN(C)CCCOc2ccc(S(=O)(=O)c3c(C(C)C)c4ccccc4n3C)cc2)cc1OC,scaled lipid accumulation score,[2],0.445
CC(C)CC[C@@H](O)[C@@H](C)[C@H]1CC[C@H]2[C@@H]3CC=C4C[C@@H](O)CC[C@]4(C)[C@H]3CC[C@]12C [22(R)-hydroxy Cholesterol],scaled lipid accumulation score,[3],0.045
O=C1C[C@@H]2[C@@H](/C=C/[C@@H](O)COc3cccc(C(F)(F)F)c3)[C@H](O)C[C@@H]2O1 [Fluprostenol Lactone Diol],scaled lipid accumulation score,[3],0.003
CC1=C(C(=O)Nc2cc3cn[nH]c3cc2F)C(c2ccc(C(F)(F)F)cc2)CC(=O)N1 (stereo unspecified),scaled lipid accumulation score,library stock concentration: 80 uM,0.022
same,scaled lipid accumulation score,library stock concentration: 400 uM,≤ 0 and ≤ -0.005
same,scaled lipid accumulation score,library stock concentration: 2 mM,0.014 and ≤ -0.005
same,scaled lipid accumulation score,[1],≤ 0
same,scaled lipid accumulation score,[2],≤ 0 and 0.096 and 0.308

# Reference: the supplement of paper PMC9135407
